Rows were chosen to be rich in hits. Some 1% of all compounds tested hit in one or more screens of this group.
PrP UTR inh: inhibition of PrP 5' UTR reporter expression; cell-based PrP 5' UTR mRNA reporter, plate reader; inhibition, % (concentration not given with the values); actives 0.35% (n = 340,000); AID 488862; in the data active = inhibition above about 52%; note: 0 = median of the neutral control wells
Mtb hypoxia inh: Mtb hypoxia fluorescent reporter inhibition | AID 1159583 | actives 0.1% (n = 300,000) | M. tuberculosis hypoxia-regulated fluorescent reporter, fluorescence | fluorescence inhibition, % (concentration not given with the values); in the data active = fluorescence inhibition mostly above about 23%, no sharp cut-off; inactive = mostly below about 17%
SSB-PriA inh: K. pneumoniae PriA-SSBct interaction inhibition; actives 0.6% (n = 430,000); AlphaScreen SSBct-PriA binding, biotinylated peptide; AID 1272365; inhibition, % at 33 µM; in the data active = inhibition mostly above about 37%, no sharp cut-off; inactive = mostly below about 20%;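 note: plate controls were negative control peptide for no effect and reference peptide for full effect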
BioA inh: inhibitors of Mycobacterium tuberculosis BioA enzyme. purified M. tuberculosis BioA enzyme, plate reader. inhibition, % at 9.99 µM. actives 0.096% (n = 360,000); in the data active = inhibition above about 40%
TcdB inh: blocks C. difficile toxin B glycohydrolase activity; P18177; TcdB glycohydrolase enzymatic assay, plate reader; inhibition, % at 9.99 µM; actives 0.24% (n = 350,000); AID 652162; in the data active = inhibition above about 10%
Target sequence (P18177 whole entry, looked up): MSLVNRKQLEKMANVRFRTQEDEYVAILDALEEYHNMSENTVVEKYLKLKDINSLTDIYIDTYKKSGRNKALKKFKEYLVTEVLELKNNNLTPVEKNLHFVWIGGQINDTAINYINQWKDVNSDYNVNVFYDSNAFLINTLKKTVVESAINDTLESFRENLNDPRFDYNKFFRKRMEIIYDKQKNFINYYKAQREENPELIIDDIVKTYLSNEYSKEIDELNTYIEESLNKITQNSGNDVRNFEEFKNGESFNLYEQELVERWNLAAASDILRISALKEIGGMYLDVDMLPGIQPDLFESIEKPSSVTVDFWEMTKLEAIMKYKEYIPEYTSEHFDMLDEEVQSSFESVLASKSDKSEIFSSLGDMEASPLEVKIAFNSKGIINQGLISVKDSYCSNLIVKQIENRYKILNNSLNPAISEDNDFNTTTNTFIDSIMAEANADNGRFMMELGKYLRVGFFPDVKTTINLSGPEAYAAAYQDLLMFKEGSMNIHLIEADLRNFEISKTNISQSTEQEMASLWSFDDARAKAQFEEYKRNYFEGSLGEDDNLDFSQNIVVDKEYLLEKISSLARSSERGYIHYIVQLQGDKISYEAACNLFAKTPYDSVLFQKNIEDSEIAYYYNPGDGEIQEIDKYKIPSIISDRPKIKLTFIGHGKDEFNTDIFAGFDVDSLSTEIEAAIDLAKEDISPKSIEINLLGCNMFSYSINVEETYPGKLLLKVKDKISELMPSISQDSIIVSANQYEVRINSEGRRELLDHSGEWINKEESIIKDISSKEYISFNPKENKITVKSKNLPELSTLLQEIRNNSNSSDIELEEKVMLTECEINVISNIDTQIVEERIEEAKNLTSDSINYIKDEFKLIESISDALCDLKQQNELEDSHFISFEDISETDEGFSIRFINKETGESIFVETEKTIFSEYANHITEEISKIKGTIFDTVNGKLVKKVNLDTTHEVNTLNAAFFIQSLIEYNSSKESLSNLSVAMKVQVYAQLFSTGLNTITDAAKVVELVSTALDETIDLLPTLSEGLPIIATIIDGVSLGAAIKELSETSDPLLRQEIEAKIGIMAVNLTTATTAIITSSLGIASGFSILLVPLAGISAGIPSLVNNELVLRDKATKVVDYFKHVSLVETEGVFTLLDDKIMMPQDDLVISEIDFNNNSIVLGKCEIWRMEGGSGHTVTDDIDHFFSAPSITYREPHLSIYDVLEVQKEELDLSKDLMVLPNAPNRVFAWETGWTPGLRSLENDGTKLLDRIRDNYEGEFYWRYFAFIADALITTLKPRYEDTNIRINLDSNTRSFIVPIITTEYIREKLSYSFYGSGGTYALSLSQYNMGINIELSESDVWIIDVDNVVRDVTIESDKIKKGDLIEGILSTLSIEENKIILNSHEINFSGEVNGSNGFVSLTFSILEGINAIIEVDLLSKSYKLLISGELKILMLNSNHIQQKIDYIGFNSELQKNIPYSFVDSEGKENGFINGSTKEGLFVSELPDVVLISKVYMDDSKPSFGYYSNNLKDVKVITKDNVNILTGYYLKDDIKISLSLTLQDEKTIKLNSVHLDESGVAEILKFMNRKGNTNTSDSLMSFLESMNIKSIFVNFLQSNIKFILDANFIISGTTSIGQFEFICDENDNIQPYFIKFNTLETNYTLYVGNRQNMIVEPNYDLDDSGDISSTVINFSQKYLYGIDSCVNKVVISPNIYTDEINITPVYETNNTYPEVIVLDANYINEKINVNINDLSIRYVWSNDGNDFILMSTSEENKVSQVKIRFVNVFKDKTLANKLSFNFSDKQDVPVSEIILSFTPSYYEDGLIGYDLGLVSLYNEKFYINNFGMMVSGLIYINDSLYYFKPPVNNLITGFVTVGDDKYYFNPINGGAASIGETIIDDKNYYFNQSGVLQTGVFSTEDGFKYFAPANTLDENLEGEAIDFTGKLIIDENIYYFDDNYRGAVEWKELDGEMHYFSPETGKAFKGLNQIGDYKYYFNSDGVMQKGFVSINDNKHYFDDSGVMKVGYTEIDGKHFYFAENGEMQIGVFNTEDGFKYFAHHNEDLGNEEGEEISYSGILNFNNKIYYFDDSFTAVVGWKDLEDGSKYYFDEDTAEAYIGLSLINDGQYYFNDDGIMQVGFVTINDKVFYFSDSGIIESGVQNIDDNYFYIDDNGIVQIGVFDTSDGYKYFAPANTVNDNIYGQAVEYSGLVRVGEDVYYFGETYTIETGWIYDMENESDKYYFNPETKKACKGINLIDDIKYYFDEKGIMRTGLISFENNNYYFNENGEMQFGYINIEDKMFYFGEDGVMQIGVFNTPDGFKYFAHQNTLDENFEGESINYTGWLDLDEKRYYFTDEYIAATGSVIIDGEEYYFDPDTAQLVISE
FadD28 binding: inhibitors of Mycobacterium tuberculosis FadD28 bisubstrate binding; FadD28 bisubstrate probe binding, fluorescence polarization; inhibition, % at 12.5 µM; actives 0.22% (n = 360,000); in the data active = inhibition above about 8.5%, passing the limit was not always enough
PrP UTR cherry: prion 5' UTR mRNA inhibition, cherry-pick retest; shares compounds with PrP UTR inh; cell-based prion protein 5' UTR reporter, plate reader; inhibition, % at 2.5 µM; actives 48% (n = 1,100); AID 504592; in the data active = inhibition above about 54%
* hit, by the source's call; u = inconclusive; x = no result shown.

SMILES | PrP UTR inh | Mtb hypoxia inh | SSB-PriA inh | BioA inh | TcdB inh | FadD28 binding | PrP UTR cherry
CN(C)c1cccc(C(=O)OCC(=O)N(Cc2ccccc2)C2CCS(=O)(=O)C2)c1 (stereo unspecified) | 59.5* | 2.0 | -3.4 | 0.0 | 0.4 | 0.2 | -5.3
Cc1ccc(C)c(C(O)=C2C(=O)C(=O)N(CCN3CCOCC3)C2c2ccccc2F)c1 (stereo unspecified) | x | x | 48.0* | x | x | x | x
CCOC(=O)c1c(SCCN2CCCC2)n(-c2ccccc2)c(=S)n(-c2ccccc2)c1=O | 65.1* | x | -19.9 | x | 1.3 | -2.0 | 21.2
Nc1ncnc2c1ncn2[C@@H]1O[C@H](CNCc2ccc(OCC(=O)Nc3ccccn3)cc2)[C@@H](O)[C@H]1O | 87.1* | -18.1 | -14.0 | -0.1 | 0.2 | u | -19.1
CCCCN1C=CC(=C2C(=O)c3ccccc3C2=O)C=C1 | 86.9* | 7.4 | 5.5 | -1.6 | 1.1 | 2.8 | 91.8*
Cc1cc(NC(=O)c2ccc(Br)c([N+](=O)[O-])c2)no1 | 82.9* | 4.4 | -11.5 | -0.5 | 1.0 | 1.1 | -6.5
N/C(=N\OC(=O)c1ccc2ccccc2c1)c1ccccn1 | 52.8* | x | x | 8.0 | 1.6 | -3.2 | 39.6
CCn1c(CCCc2ccc(OC)c(C)c2)n[nH]c1=S | -9.9 | 12.3 | 0.1 | 1.1 | 0.1 | 0.3 | x
Cc1cc(C(=O)COC(=O)c2ccccc2Br)c(C)n1CC1CCCO1 (stereo unspecified) | 77.4* | 6.2 | -7.5 | 1.0 | 0.9 | 0.0 | 70.9*
Cc1ccc(S(=O)(=O)Nc2c(C)cc([N+](=O)[O-])cc2C)cc1 | -11.0 | x | -7.4 | x | 1.6 | 0.3 | x
CCOCC(=O)NC1CCC(Oc2ccccn2)CC1 (stereo unspecified) | x | x | -7.0 | x | x | x | x
Cc1nc(OCC(=O)NCc2ccnc(N3CCCC3)n2)cc(-n2cccn2)n1 | x | x | -11.0 | x | x | x | x
Cc1ccc(C(=O)N/C(=C/c2ccco2)C(=O)NCCCn2ccnc2)cc1 | -29.1 | 2.6 | 0.8 | -0.7 | x | -3.1 | x
Cc1cc(C)cc(N(CC(=O)N2CCc3ccccc32)S(=O)(=O)c2c(C)noc2C)c1 | -5.0 | x | 3.5 | -1.1 | 0.6 | -0.6 | x
CC(C)NC(=O)N1CC[C@@H]2[C@@H](CO)N(C)c3ccc(-c4cccc(F)c4)cc3[C@@H]21 | x | x | x | 27.3 | x | x | x
Cc1cc(C(=O)COC(=O)c2cccnc2Cl)c(C)n1CC1CCCO1 (stereo unspecified) | 58.7* | 12.7 | 4.7 | x | 0.3 | -4.1 | 43.2
O=C(Nc1cccc(C(=O)O)c1)Nc1ccc2c(c1)OCO2 | 83.7* | x | -6.0 | -3.4 | 0.6 | -0.7 | 73.3*
Cc1ccc(C)c(OCc2cc(C(=O)N(C)Cc3nccn3C)no2)c1 | -5.2 | x | 10.3 | -1.0 | 0.6 | -2.3 | x
Cc1ccc(S(=O)(=O)Nc2ccc3c(c2)C(=O)N([C@H](C)CO)C[C@@H](C)[C@@H](CN(C)S(=O)(=O)c2ccc(F)cc2)OCCCC[C@H](C)O3)cc1 | x | x | x | -0.9 | -2.7 | x | x
CCOCCOC(=O)c1[nH]c2c(c1C)C(=O)CC(c1ccccc1)C2 (stereo unspecified) | 80.8* | 9.6 | -8.5 | 0.1 | 0.5 | -0.9 | 90.5*
Cc1cc(C(=O)CSc2nnc3ccccn23)c(C)n1-c1ccccc1 | 66.8* | 17.7 | 13.3 | x | x | -1.0 | 84.7*
O=C(Nc1ccc(-c2ccc3nnc(-c4ccccn4)n3n2)cc1)c1cccnc1Cl | x | x | 87.0* | x | x | x | x
CCCCCOC(=O)c1[nH]c2c(c1C)C(=O)CC(c1ccco1)C2 (stereo unspecified) | 59.2* | x | -0.8 | -1.2 | x | -2.8 | 79.1*
COc1ccc(N=CC2=C(O)c3ccccc3C2=O)c(OC)c1 | 69.0* | x | 26.6 | -1.9 | x | -0.2 | 64.2*
CCOC(=O)c1cccc(NC(=O)/C=C/c2ccc3c(c2)OCO3)c1 | 60.4* | 6.3 | -3.5 | x | x | -8.5 | 22.3
SMILES | PrP UTR inh | Mtb hypoxia inh | SSB-PriA inh | BioA inh | TcdB inh | FadD28 binding | PrP UTR cherry
Nc1nc(F)nc2c1ncn2[C@@H]1O[C@H](CO)[C@@H](O)[C@H]1O | 93.6* | x | -6.0 | -1.0 | 0.7 | -0.4 | 93.8*
O=C(NCCc1c[nH]c2ccccc12)c1ccc([N+](=O)[O-])o1 | x | x | x | 0.8 | 1.0 | -3.1 | x
NS(=O)(=O)c1ccc(O)c(N2C(=O)c3cccc4c(C(=O)c5ccccc5)ccc(c34)C2=O)c1 | x | x | 46.0* | x | x | x | x
Cn1c(=O)c2c(nc(NCc3ccc4c(c3)OCO4)n2Cc2ccccc2Cl)n(C)c1=O | 9.7 | 8.3 | -6.6 | 1.1 | x | -0.4 | x
Cc1cccc(-c2nsc(SCC(=O)NCc3ccc4c(c3)OCO4)n2)c1 | -12.5 | 17.7 | 2.0 | x | x | -0.2 | x
O=C(/C=C/Nc1ccccc1Br)c1ccccn1 | 88.8* | x | -0.4 | x | x | -1.5 | 83.2*
COC(=O)c1c(C(=O)OC)c(-c2ccc(F)cc2)n2c1CSC2 | -21.5 | -1.6 | 3.3 | 13.1 | 1.4 | -0.9 | x
c1ccc2ncccc2c1 | 62.9* | x | -1.2 | -0.8 | x | 0.9 | 6.1
CCn1c(C)cc(C(=O)COC(=O)c2ccccc2[N+](=O)[O-])c1C | 94.5* | 1.5 | 16.9 | 1.6 | x | x | 96.9*
CCC(NC(=O)Cc1c(C)c2cc3c(cc2oc1=O)OC(C)(C)CC3)C(=O)O (stereo unspecified) | -21.5 | 16.5 | -4.4 | -0.8 | 1.1 | -1.0 | x
CNc1nc(Nc2ccccc2)nc(OCC(F)(F)F)n1 | 3.3 | -0.4 | -5.6 | 0.0 | 2.3 | -0.9 | x
CC(C)(C)OC(=O)C[C@@H]1C/C=C\C[C@H](CC(=O)N(CCO)Cc2ccccc2)C(=O)N[C@H](C(C)(C)C)COC1=O | 60.1* | x | -1.6 | 3.6 | 0.3 | -1.2 | 0.4
C=CCn1c(C)cc(C(=O)CN2C(=O)c3ccccc3S2(=O)=O)c1C | 92.4* | 6.2 | 7.2 | -0.5 | x | -2.7 | 91.7*
Cn1c(C(=O)NCC2CCCO2)cc2oc3ccccc3c21 (stereo unspecified) | -72.3 | 5.1 | 15.8 | 0.2 | x | 0.9 | x
CCNC(=O)CC1C(=O)N(c2ccccc2)C(=O)N1Cc1ccc(OC)cc1 (stereo unspecified) | -27.4 | 2.8 | -7.8 | x | x | 0.0 | x
O=C(CN1C(=O)c2ccccc2S1(=O)=O)c1ccccc1Cl | 69.0* | x | x | 0.8 | 0.6 | -2.7 | 70.5*
Cc1nnc(SCC(=O)NCc2ccco2)n1-c1ccccc1 | -16.5 | -0.2 | -20.2 | -2.0 | x | -0.3 | x

Compound activity (PubChem)
